Reference: PubChem BioAssay (NCI)
This is part of a sample that, as a whole, favours compounds with a hit. Of some 83,000 tested, about 20% had one in any assay.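 Cell lines were cultured in 96-well plates, exposed to a single compound concentration, and assessed for percent growth 48 hours later.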 Values without a mark were called inactive. Active and inactive are the calls of the source. The calls were made as follows: active = growth percent below 10; inactive = the rest.

Key:
Assay in all cases: NCI-60 one-dose screen, 48 h (100 = growth as untreated, 0 = no growth, -100 = all killed)
Details in all cases: 10 µM
NCI-H23 lung = test system: NCI-H23 lung
NCI-H226 lung = test system: NCI-H226 lung
NCI-H322M lung = test system: NCI-H322M lung
HOP-62 NSCLC = test system: HOP-62 NSCLC
NCI-H460 lung = test system: NCI-H460 lung
HOP-92 NSCLC = test system: HOP-92 NSCLC
A549/ATCC NSCLC = test system: A549/ATCC NSCLC
786-0 renal = test system: 786-0 renal
COLO 205 colon = test system: COLO 205 colon
NCI-H522 lung = test system: NCI-H522 lung

Compound | growth (NCI-H23 lung) [%] | growth (NCI-H226 lung) | growth (NCI-H322M lung) | growth (HOP-62 NSCLC) | growth (NCI-H460 lung) | growth (HOP-92 NSCLC) | growth (A549/ATCC NSCLC) | growth (786-0 renal) | growth (COLO 205 colon) | growth (NCI-H522 lung)
COc1cccc(COc2ccc(/C=C3\Oc4cc(O)ccc4C3=O)cc2)c1 | 46.7 | 51.3% | 89.4% | 17.6% | 27.4% | 16.3% | 71.4% | -58% (active) | 113% | 
COc1ccc2[nH]c(O)c(N=NC(=O)c3cc(-c4ccc(C)cc4)nc4ccccc34)c2c1 |  | 90.6% | 102% | 102% | 95.8% | 97.8% | 87.2% | 97.2% | 112% | 99.5%
Cc1noc2c(Cc3ccccc3)nn(CC(=O)N/N=C/c3ccc(Cl)cc3)c(=O)c12 |  | 14.5% | 96.3% | 34.9% | 10.4% | 9.05% (active) | 20.4% | -23.9% (active) | 51.8% | 
CCOC(=O)C1=C(N)N(c2ccccc2)C2=C(C(=O)CC(C)(C)C2)C1c1ccccc1OC (centres undefined) |  | 101% | 94% | 102% | 115% | 114% | 103% | 97.7% | 128% | 
CC(C)NC(=O)c1cc(-c2ccc(NC(=O)Nc3ccc(N4CCN(C)CC4)c(C(F)(F)F)c3)cc2)nc2cccnc12 |  | -69.1% (active) | -90.6% (active) | -88.4% (active) | -61.7% (active) | -74.8% (active) |  | -93.8% (active) | -81.1% (active) | -90.8% (active)
CC(C)(C)c1ccc(NCc2cn(-c3ccc(C(=O)O)cc3)nc2-c2ccc(C#N)cc2)cc1 |  | 31.6% | 41% | 36.2% | 11.6% | -3.79% (active) | 24.3% | 22.8% | 34.8% | 57.1%
O=C(CNc1nc(-c2ccccc2)cs1)Nc1ccc(Cl)cc1 |  | -62.5% (active) | -98% (active) | -76.1% (active) | -51.2% (active) | -71.9% (active) | -49.8% (active) | -72.8% (active) | -80.1% (active) | -80.2% (active)
CC1(C)CC[C@]2(C(=O)NCCCNCCCCNCCCN)CC[C@]3(C)C(=CC[C@@H]4[C@@]5(C)Cc6c([nH]c7ccccc67)C(C)(C)[C@@H]5CC[C@]43C)[C@H]2C1 |  | 71.8% | 101% | 85% | 96.5% | 60.5% | 86.5% | 89.1% | 115% | 79.6%
O=c1[nH][nH]c(Nc2ccccc2)c1N=Nc1ccc(F)cc1 |  | 84.4% | 83.5% | 119% | 101% | 71.2% | 84.8% | 91.3% | 107% | 
COc1cc2oc(-c3cccc(C(=O)Nc4ccc(Cl)cc4)c3)cc(=O)c2c(OCCNC(=O)CNC(=O)OC(C)(C)C)c1OC |  | 59.7% | 71.6% | 74.7% | 76% | 54.7% | 53.9% | 76.1% | 56.8% | 45.7%
CCCCSc1nc(Nc2ccc(/C(C)=N/NC(N)=S)cc2)c(C#N)c(-c2ccc(F)cc2)n1 |  | 20.7% | 53.8% | 22.7% | 18.4% | -18.5% (active) | 8.95% (active) | -20.5% (active) | 47.1% | 43.9%
O=C(CSc1nnc(-c2c[nH]c3ccccc23)n1-c1ccccc1)c1ccc(Br)cc1 |  | 39.1% | 45.7% | 73.6% | 34.5% | 28.1% | 29.9% | 82.4% | 13.5% | 46.3%
O=S(=O)(c1ccc(Cl)cc1)c1nc(-c2ccccc2)oc1S(=O)(=O)c1ccc(Cl)cc1 |  | 87.5% | 101% | 91.3% | 98% | 85.7% | 94.2% | 94.9% | 102% | 88.1%
Clc1ccc2c(N/N=C/c3c[nH]c4ccc(Br)cc34)ccnc2c1 |  | -64.4% (active) | -96.9% (active) | -59.1% (active) | 9.83% (active) | -69.1% (active) |  | -54.7% (active) | -44% (active) | -66.9% (active)
O=C(Nc1ccc(I)cc1F)c1cc(-c2ccc(F)cc2F)ccc1O |  | -7.15% (active) | 6.19% (active) | -10.6% (active) | 2% (active) | -26.3% (active) | 9.86% (active) | 16.7% | -35.6% (active) | -9.59% (active)
COc1ccc(CN2[C@H](C(=O)NCCCCCCC(=O)NO)Cc3c([nH]c4ccccc34)[C@H]2C2CC2)cc1 |  | 28.1% | 9.54% (active) | 14% | 6.41% (active) | -24.5% (active) | 17.3% | 17.4% | -94.8% (active) | -44.6% (active)
N#Cc1c(NC(=O)c2ccc(C(F)(F)F)c(Cl)c2)sc2c1CCC(=O)C2 |  | -26.4% (active) | 39.7% | -56.5% (active) | -10.1% (active) | -55.3% (active) | 19.3% | -48.2% (active) | -94% (active) | -71.2% (active)
CCOc1ccc2ncc(C#Cc3cncc(C(=O)Nc4ccc(CN5CCN(C)CC5)c(C(F)(F)F)c4)c3)n2n1 |  | -59.1% (active) | -76% (active) | -46.8% (active) | -52.9% (active) | -46.6% (active) | -33.9% (active) | -43.8% (active) | -45.8% (active) | -41.3% (active)
COC[C@@H](CC(C)C)N=C1NC(=O)/C(=C/c2ccc3ncsc3c2)N1 |  | -1.9% (active) | 15.8% | 3.81% (active) | 7.24% (active) | 3.44% (active) | 13.5% | 23.5% | -11.8% (active) | -3.68% (active)
CN1CCN(c2ccc(C(=O)/C=C/c3ccc(C#N)cc3)cc2)CC1 |  | 80.7% | 94.2% | 89.1% | 97.1% | 77.2% | 76.3% | 73.5% | 87.4% | 81.5%
CN(C(=O)c1ccc(C(C)(C)C)cc1)c1sc2c(c1C#N)CCC(=O)C2 |  | 62.6% | 88.4% | 34.6% | 35.6% | 21.9% | 91.5% | 50.3% | 80.7% | -45.8% (active)
O=C(c1ccc(O)cc1)C1[C@H](c2ccc(Br)cc2)[C@@H](c2ccccc2)NC12C(=O)Nc1ccc(Br)cc12 (some centres undefined) |  | -34.5% (active) | 10.4% | -36.2% (active) | 6.63% (active) | -21.3% (active) |  | -5.43% (active) | -85.2% (active) | -41.6% (active)
O=C(CSc1nnc(-c2ccc3nc(-c4ccc(Cl)cc4)[nH]c3c2)o1)Nc1ccc(Cl)cc1 |  | -68.8% (active) | -66.5% (active) | -56.4% (active) | -51.3% (active) | -6.37% (active) | -58.4% (active) | -76.8% (active) | 7.13% (active) | -45.1% (active)
O=C1Nc2cc(-c3ccc(NC(=O)c4cccc([N+](=O)[O-])c4)cc3)ccc2/C1=C/c1ccc[nH]1 |  | 76.7% | 102% | 94.9% | 103% | 109% |  | 103% | 42.9% | 84.3%
C=CC(=O)Nc1nc(-c2cccc(NS(=O)(=O)c3cccc4c(N(C)C)cccc34)c2)cs1 |  | 6.89% (active) | 56.2% | 31.2% | -32.8% (active) | -49.2% (active) | 19.3% | -82.5% (active) | -56.3% (active) | -76.9% (active)
COc1ccc(C=CC(=O)c2ccc(-n3c(C)nc4c(cnn4-c4ccccc4)c3=O)cc2)cc1 |  | 70.6% | 107% | 80.5% | 97.8% | 97.3% | 90.8% | 84.6% | 116% | 57.4%
O=C(Cc1ccc2c(c1)CN(C1CCC(=O)NC1=O)C2=O)NCCc1ccccc1 (centres undefined) |  | 11.4% | 22.5% | 0.419% (active) | 110% | -14.1% (active) | 20.3% | 6.47% (active) | 0.214% (active) | 35.4%
CC(=O)OC[C@@]1(C)C2CC[C@]3(C)C(CC=C4C5CC(C)(C)CC[C@]5(C(=O)Nc5ccccc5)CC[C@]43C)[C@@]2(C)C[C@@H](OC(C)=O)[C@@H]1OC(C)=O (some centres undefined) |  | 40.6% | 61.1% | 32.8% | 32% | 40.1% | 39.6% | 45.7% | 45.5% | 42%
COc1ccc(-c2ccc(/C=N/NC(=O)c3[nH]c4ccc(Br)cc4c3-c3ccccc3)s2)cc1 |  | 105% | 92.3% | 96.1% | 27.7% | 120% | 71.9% | 112% | 97.6% | 82.9%
